Assay [1] in a line: A549 cell viability effects, profiling panel, calcein-AM fluorescence, 48 h, basal (AID 1162). Note: test concentration not given here. The note with it: higher = more signal.
Assay [2] is described as follows: adipocyte viability effects, profiling panel, cell-based, 3T3-L1 adipocytes, calcein-AM fluorescence, 48 h, basal (AID 1163). Note: test concentration not given here. The following applies: 3T3-L1 adipocytes viability, higher = more signal.
Assay [3] is described as follows: HepG2 cell viability effects, profiling panel, calcein-AM fluorescence, 48 h, basal (AID 1164). Note: test concentration not given here. The note with it: higher = more signal.
Assay [4] can be described thus: MM1S cell viability effects, profiling panel, calcein-AM fluorescence, 48 h, basal (AID 1165).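 Note: viability of MM1S multiple myeloma cells under basal unstimulated conditions; test concentration not given here.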 The note with it: higher = more signal.
The nature of assay [5]: basal RPMI8226 viability, no added stimulus, profiling panel, cell-based, calcein-AM fluorescence, 48 h, PK04 Diversity Set (AID 1166).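 Note: cells grown under basal conditions without added stimulus; test concentration not given here.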 The following applies: RPMI8226 myeloma viability, higher = more signal.
A short description of assay [6]: basal HepG2 mitochondrial membrane potential changes, profiling panel, cell-based, JC-1 fluorescence, 24 h, 100 nL compound (AID 1167). Note: test concentration not given here. The following applies: higher = more signal.
A short description of assay [7]: basal 3T3-L1 adipocyte mitochondrial potential changes, profiling panel, cell-based, JC-1 fluorescence, 3T3-L1 adipocytes, 24 h, 100 nL compound (AID 1168). Note: test concentration not given here. The note with it: JC-1 mitochondrial fluorescence, higher = more signal, called active from +8 up or from −8 down.
The nature of assay [8]: basal RPMI8226 mitochondrial membrane potential changes, profiling panel, cell-based, JC-1 fluorescence, 24 h, 100 nL compound (AID 1169). Note: test concentration not given here. The following applies: RPMI8226 myeloma, JC-1 mitochondrial potential fluorescence, higher = more signal.
Assay [9] is described as follows: basal MM1S mitochondrial membrane potential changes, profiling panel, cell-based, JC-1 fluorescence, 24 h, 100 nL compound (AID 1170). Note: test concentration not given here. The following applies: higher = more signal.
Assay [10] can be described thus: A549 lung cancer cell viability effects, profiling panel, resazurin fluorescence, 24 h, PK04 Diversity Set (AID 1171). Note: test concentration not given here. The following applies: higher = more signal, called active from +8 up or from −8 down. (Resazurin is reduced to fluorescent resorufin, in cell work by metabolically active cells.)
The nature of assay [11]: HepG2 liver cancer cell viability effects, profiling panel, resazurin fluorescence, 24 h, PK04 Diversity Set (AID 1172). Note: test concentration not given here. The note with it: higher = more signal.
Assay [12] in a line: basal S. cerevisiae growth modulation, no modifier, primary screen, OD600, strain BY4716, 24 h, basal condition (AID 1173). The note with it: OD600, 24 h, higher = more signal, called active from +8 up or from −8 down.
Assay [13] can be described thus: MM1S myeloma cell viability, profiling panel, resazurin fluorescence, basal, 24 h, PK04 Diversity Set (AID 1174).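 Note: MM1S multiple myeloma cell line; test concentration not given here.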 The following applies: higher = more signal, called active from +8 up or from −8 down.
For assay [14], the target named is Dihydroorotate dehydrogenase (quinone), mitochondrial (Plasmodium falciparum (isolate 3D7)) (UniProt Q08210). As to the kind of experiment: PfDHODH enzyme inhibitors, primary screen, biochemical, C-terminal His tag, absorbance 600 nm (AID 1175).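 Note: recombinant parasite enzyme with a five histidine tag at its C terminus; test concentration not given here.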 The following applies: DCIP absorbance 600 nm, higher = more signal, called active from +8 up or from −8 down.
Assay [15] can be described thus: P. aeruginosa biofilm formation inhibitors, primary screen, strain PAO1, LB-PBS medium, absorbance 600 nm (AID 1176). Note: test concentration not given here. The note with it: P. aeruginosa PAO1 growth/biofilm, A600, 12 h; higher = more signal.
Assay [16] is described as follows: S. cerevisiae RM11-1a growth modifiers, primary screen, strain RM11-1a, OD600, basal, 24 h (AID 1177).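 Note: cultures grown under basal conditions with no added stressor; test concentration not given here.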 The note with it: OD600, 24 h, higher = more signal, called active from +8 up or from −8 down.
The nature of assay [17]: E. coli acrAB mutant growth effects, primary screen, E. coli filamentation inducers, strain DRC39, OD650, 24 h (AID 1178).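 Note: growth measured as culture turbidity by optical density at 650 nm; test concentration not given here.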 The note with it: higher = more signal, called active from +8 up or from −8 down.
The nature of assay [18]: E. coli acrAB mutant growth effects, primary screen, E. coli filamentation inducers, strain DRC39, OD650, 48 h (AID 1179).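 Note: screen aims at cell division blockers that make cells filament.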 The note with it: E. coli DRC39 delta-acrAB growth, higher = more signal, called active from +8 up or from −8 down.
Assay [19] in a line: RPMI8226 myeloma cell viability, profiling panel, resazurin fluorescence, basal, 24 h, PK04 Diversity Set (AID 1180).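 Note: RPMI8826 multiple myeloma cell line at 5000 cells per well; test concentration not given here.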 The following applies: higher = more signal.
The target of assay [20] is E3 ubiquitin-protein ligase XIAP (Homo sapiens) (UniProt P98170). Briefly: XIAP binders, primary screen, biophysical, small-molecule microarray, fluorescence 635 nm (AID 1181).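 Note: score merges 667 nm emission and signal to noise over triplicate slides.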 The note with it: small-molecule microarray binding, higher = more signal.

This is an account of results in PubChem BioAssay.

Active and inactive are the calls of the source. Unless noted, the rule behind the calls is not given here.

Dihydroorotate dehydrogenase (quinone), mitochondrial (Plasmodium falciparum (isolate 3D7)), sequence (Q08210 whole entry, looked up): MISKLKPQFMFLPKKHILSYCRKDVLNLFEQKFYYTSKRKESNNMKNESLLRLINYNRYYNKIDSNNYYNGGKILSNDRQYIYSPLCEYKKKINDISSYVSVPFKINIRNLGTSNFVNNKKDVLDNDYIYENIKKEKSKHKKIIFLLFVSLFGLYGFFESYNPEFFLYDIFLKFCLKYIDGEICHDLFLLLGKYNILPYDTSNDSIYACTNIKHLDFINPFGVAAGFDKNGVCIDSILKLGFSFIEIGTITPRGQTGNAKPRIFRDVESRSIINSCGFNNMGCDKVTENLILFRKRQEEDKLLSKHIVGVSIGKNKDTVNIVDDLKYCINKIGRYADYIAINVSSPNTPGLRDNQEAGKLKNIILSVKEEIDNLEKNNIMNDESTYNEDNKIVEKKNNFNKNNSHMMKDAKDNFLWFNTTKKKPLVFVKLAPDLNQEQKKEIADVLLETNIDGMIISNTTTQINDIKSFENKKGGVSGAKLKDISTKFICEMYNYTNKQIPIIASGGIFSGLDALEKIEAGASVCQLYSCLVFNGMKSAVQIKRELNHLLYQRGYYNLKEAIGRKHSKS
E3 ubiquitin-protein ligase XIAP (Homo sapiens), sequence (P98170 whole entry, looked up): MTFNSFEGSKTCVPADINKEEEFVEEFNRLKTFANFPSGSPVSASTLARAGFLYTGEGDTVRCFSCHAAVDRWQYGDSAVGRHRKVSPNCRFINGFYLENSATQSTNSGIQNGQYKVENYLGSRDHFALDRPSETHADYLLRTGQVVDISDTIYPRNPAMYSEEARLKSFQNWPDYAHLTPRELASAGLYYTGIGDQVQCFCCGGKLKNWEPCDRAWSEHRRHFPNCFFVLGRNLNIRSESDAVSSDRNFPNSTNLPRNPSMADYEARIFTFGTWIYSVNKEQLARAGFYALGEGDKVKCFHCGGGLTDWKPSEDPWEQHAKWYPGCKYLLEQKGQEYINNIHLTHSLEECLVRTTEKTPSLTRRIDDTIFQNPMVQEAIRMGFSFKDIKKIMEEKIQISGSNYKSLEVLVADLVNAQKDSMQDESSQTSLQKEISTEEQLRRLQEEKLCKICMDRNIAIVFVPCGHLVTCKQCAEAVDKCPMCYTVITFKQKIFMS

For the compound `CN1C(=O)C2C=CC(C(O)c3ccco3)N(Nc3ccccc3)C2C1=O` (stereo not given), the z-score is -0.835 in assay [1]; -1.12 in assay [2]; -0.315 in assay [3]; -1.34 in assay [4]; -0.137 in assay [5]; -1.67 in assay [6]. Also, the z-score was -0.783 (inactive) in [7]; 0.819 in assay [8]; -0.101 in [9]; -0.579 (inactive) in [10]; -0.86 in assay [11]; 1.35 (inactive) in assay [12]. Besides, the z-score is -0.944 (inactive) in assay [13]; 1.41 (inactive) in assay [15]; 1.61 (inactive) in assay [16]; -0.436 (inactive) in assay [17]; -0.0442 (inactive) in [18]; -0.328 in assay [19]. For the same compound, the composite z-score in [14] was 1.24 (inactive); in [20], 0.42.

Take `COCCCNC(=O)[C@@H]1c2ccccc2C(=O)N(Cc2ccccc2Cl)[C@H]1c1ccc(CO)cc1`: the z-score is 0.897 in assay [1]; -0.137 in assay [2]; 1.84 in assay [3]; 0.448 in [4]; 1.28 in assay [5]; 2.87 in assay [6]. Also, the z-score was 0.385 (inactive) in assay [7]; -0.21 in assay [8]; 0.418 in [9]; -0.028 (inactive) in [10]; -0.378 in [11]; -0.259 (inactive) in assay [12]. In addition, the z-score was 0.655 (inactive) in assay [13]; 0.692 (inactive) in [15]; -1.02 (inactive) in assay [16]; 0.987 (inactive) in [17]; 1.16 (inactive) in [18]; 0.871 in [19]. Also, the composite z-score is -0.636 (inactive) in [14] and 0.78 in assay [20].

As for `CCOC(=O)C[C@H]1[C@H](OC(=O)c2ccccc2-c2ccccc2)[C@@H](NC(=O)CC(C)C)c2cc(OCCCO)ccc2N1C(=O)Cc1ccc(OC)cc1`, the z-score in assay [1] was 0.412; in [2], 0.417; in assay [3], 0.612; in assay [4] it was -1.52; in assay [5], -0.884; in assay [6], 1.4. Further, the z-score was 0.652 (inactive) in assay [7]; -0.0827 in assay [8]; 0.32 in [9]; 1.34 (inactive) in assay [10]; -0.211 in assay [11]; -0.184 (inactive) in assay [12]. Besides, the z-score is 0.0683 (inactive) in assay [13]; -0.165 (inactive) in [15]; -0.0992 (inactive) in [16]; -0.234 (inactive) in assay [17]; -0.488 (inactive) in assay [18]; 0.456 in assay [19]. For the same compound, the composite z-score in assay [14] is 0.712 (inactive); in [20] it was -0.135.

With `COC(=O)[C@@]1(CCC(=O)OC(C)(C)C)N=C(c2ccc(OCCCO)cc2)O[C@H]1c1ccccc1N=[N+]=[N-]`, the z-score was -1.99 in [1]; 1.12 in assay [2]; -1.92 in [3]; -3.6 in assay [4]; -3.93 in assay [5]; -0.429 in assay [6]. For the same compound, the z-score in [7] was 0.581 (inactive); in [8], -1; in assay [9] it was -2.34; in [10], -2.08 (inactive); in assay [11], -1.15; in assay [12], 0.381 (inactive). The z-score in assay [13] was -6.96 (inactive); in assay [15], 2.78 (inactive); in assay [16], 1 (inactive); in assay [17], 0.276 (inactive); in assay [18], -0.903 (inactive); in [19] it was -5.04. Further, the figures for the composite z-score in assay [14] and in assay [20] were 0.414 (inactive) and 0.168, respectively.

In the case of `COCCOC(=O)N1C(=O)[C@@]2(c3cc(C#CCCO)ccc31)[C@H](C(=O)N1CCCCCCC1)[C@H]1C(=O)O[C@H](c3ccccc3)[C@H](c3ccccc3)N1[C@@H]2c1ccc(OCCO)cc1`, the z-score in assay [1] is 0.338; in [2], 1.74; in assay [3], 0.155; in assay [4], -0.284; in assay [5] it was -1.54; in [6], -1.68. Further, the z-score was -1.47 (inactive) in assay [7]; -1.25 in [8]; -1.02 in assay [9]; 0.76 (inactive) in [10]; 0.902 in assay [11]; 0.849 (inactive) in assay [12]. Also, the z-score in assay [13] is 0.368 (inactive); in assay [15], 1.56 (inactive); in assay [16], 2.32 (inactive); in assay [17] it was -0.0574 (inactive); in assay [18], 0.215 (inactive); in assay [19], -2.44. Further, the composite z-score in assay [14] is 0.047 (inactive); in assay [20], 1.06.

Take `C[N+](C)(C)CCCCCCNC(=O)[C@@H]1C[C@@H]2C(=O)N[C@@H](Cc3ccccc3)C(=O)N2[C@@H]1c1cccc(OCCO)c1`: the z-score is 0.741 in assay [1]; 0.0098 in assay [2]; 0.417 in assay [3]; 0.653 in assay [4]; 0.925 in assay [5]; -0.432 in assay [6]. For the same compound, the z-score in [7] is 0.543 (inactive); in [8] it was -0.267; in [9] it was -0.544; in assay [10] it was 0.898 (inactive); in assay [11], 0.844; in assay [12] it was -0.393 (inactive). Besides, the z-score is 0.328 (inactive) in [13]; -0.27 (inactive) in assay [15]; 0.153 (inactive) in [16]; 1.14 (inactive) in assay [17]; 1.35 (inactive) in [18]; 0.755 in [19]. Also, the composite z-score in assay [14] was -0.0631 (inactive); in [20], 0.0905.

For the compound `CCOC(=O)C1=CC[C@@H](c2ccccc2)N(S(=O)(=O)c2ccc(C)cc2)[C@H]1c1ccccc1C`, the z-score was -1.42 in assay [1]; 0.068 in assay [2]; -0.0628 in assay [3]; -0.247 in assay [4]; -0.734 in assay [5]; 2.59 in [6]. In addition, the z-score in [7] was -0.134 (inactive); in [8], -0.275; in assay [9], -0.271; in assay [10], 2.32 (inactive); in assay [11], 1.81; in assay [12], 0.786 (inactive). Also, the z-score in assay [13] is 0.336 (inactive); in [15], -0.377 (inactive); in [16] it was -0.59 (inactive); in assay [17], -0.502 (inactive); in [18], 0.3 (inactive); in assay [19], 0.686. In addition, the results for the composite z-score in [14] and in [20] were -0.494 (inactive) and -0.0239, respectively.

For `CCCC#C[Si](O[C@H](CC)c1cn(Cc2cccc(Cl)c2)nn1)(C(C)C)C(C)C`, the z-score in [1] was 1.19; in assay [2] it was -1.07; in assay [3], 1.58; in assay [4], -1.07; in [5] it was -0.223; in assay [6], -0.742. Also, the z-score was -0.228 (inactive) in assay [7]; -0.112 in assay [8]; -0.916 in [9]; 0.158 (inactive) in assay [10]; 0.345 in assay [11]; -12.9 (active) in [12]. In addition, the z-score is 0.0454 (inactive) in assay [13]; -0.0057 (inactive) in [15]; 0.61 (inactive) in assay [16]; 1.11 (inactive) in assay [17]; 0.775 (inactive) in assay [18]; 0.33 in assay [19]. Further, the composite z-score in assay [14] is -0.345 (inactive); in [20], -0.0855.

Turning to `CC(C)C(O)C1C=CC2C(=O)N(c3ccccc3)C(=O)C2N1Nc1ccc([N+](=O)[O-])cc1` (stereo not given), the z-score in [1] is -0.821; in [2] it was -1.18; in [3], 0.497; in assay [4] it was 0.637; in assay [5], -0.023; in [6], -1.41. Moreover, the z-score in assay [7] is -1.37 (inactive); in assay [8], 0.766; in [9] it was -1.07; in assay [10], -0.397 (inactive); in assay [11], -0.283; in assay [12], -0.539 (inactive). Further, the z-score was -0.413 (inactive) in assay [13]; 0.312 (inactive) in assay [15]; -0.0749 (inactive) in assay [16]; -0.912 (inactive) in assay [17]; -0.347 (inactive) in assay [18]; -0.601 in assay [19]. Further, the composite z-score in assay [14] is -0.0755 (inactive); in assay [20] it was 0.302.
